# ± gives the standard deviation of the averaged measurements.
# How the values were obtained:
# [1] = test system: Escherichia coli Nissle 1917; experiment: area under OmniLog respiration curve over 48 h (OmniLog units x h); higher = more growth / nutrient utilisation; extreme values may be limits of the assay; settings: incubation: 48 h, 37 °C
# [2] = test system: Escherichia coli Nissle 1917; experiment: DuctApe activity index of respiration/growth curve (0 no growth to 9 maximum) (index 0-9); higher = more growth / nutrient utilisation, active = 3 or more; extreme values may be limits of the assay; settings: incubation: 48 h, 37 °C
# [3] = nutrient role: sole phosphorus source (pyruvate carbon)
# [4] = nutrient role: C-Source, carboxylic acid
# [5] = nutrient role: C-Source, amino acid
# [6] = nutrient role: sole sulfur source (pyruvate carbon)
# [7] = nutrient role: C-Source, carbohydrate
# 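For DuctApe activity index of respiration/growth curve (0 no growth to 9 maximum) in this document: biolog PM4 phosphorus and sulfur plates, tetrazolium violet dye reduction read in the OmniLog every 15 min, kinetic curves scored by DuctApe, each plate run in triplicate.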
compound,measurement,setting,value
O=c1ccn([C@@H]2O[C@H](CO)[C@@H](OP(=O)(O)O)[C@H]2O)c(=O)[nH]1 [Uridine 3`-Monophosphate],area under OmniLog respiration curve,[1]; [3],9010 ± 750
same,DuctApe activity index,[2]; [3],8.67 (active)
O=C1CC[C@@H](C(=O)O)O1 [a-Hydroxyglutaric acid-g-Lactone],area under OmniLog respiration curve,[1]; [4],4.72
same,DuctApe activity index,[2]; [4],0 (inactive)
O=C(O)C(=O)O [Oxalic acid],area under OmniLog respiration curve,[1]; [4],5.41 ± 1.2
same,DuctApe activity index,[2]; [4],0 (inactive)
NCC(=O)N[C@@H](CC(=O)O)C(=O)O,area under OmniLog respiration curve,[1]; [5],8800 ± 750
same,DuctApe activity index,[2]; [5],8.67 (active)
O=C(O)C(O)COP(=O)(O)O [D-3-Phospho-Glyceric acid],area under OmniLog respiration curve,[1]; [3],9300 ± 690
same,DuctApe activity index,[2]; [3],8.67 (active)
Nc1ccc(S(=O)(=O)O)cc1 [p-Aminobenzene Sulfonic acid],area under OmniLog respiration curve,[1]; [6],550 ± 470
same,DuctApe activity index,[2]; [6],0 (inactive)
OCC1(O)OC[C@H](O)[C@@H](O)[C@@H]1O (stereo partly drawn) [L-Sorbose],area under OmniLog respiration curve,[1]; [7],6370 ± 540
same,DuctApe activity index,[2]; [7],7 (active)
O=C(O)/C=C/C(=O)O [Fumaric acid],area under OmniLog respiration curve,[1]; [4],8610 ± 570
same,DuctApe activity index,[2]; [4],8.33 (active)
O=C[C@H](O)[C@H](O)[C@@H](O)CO [L-Lyxose],area under OmniLog respiration curve,[1]; [7],2670 ± 880
same,DuctApe activity index,[2]; [7],4.33 (active)
C[C@H](O)[C@@H](N)C(=O)O [D-Threonine],area under OmniLog respiration curve,[1]; [5],291 ± 470
same,DuctApe activity index,[2]; [5],0.667 (inactive)
O=S1(=O)CCCC1 [Tetramethylene Sulfone],area under OmniLog respiration curve,[1]; [6],615 ± 500
same,DuctApe activity index,[2]; [6],0 (inactive)
O=C(O)Cc1cccc(O)c1 [m-Hydroxyphenyl Acetic acid],area under OmniLog respiration curve,[1]; [4],114 ± 120
same,DuctApe activity index,[2]; [4],0.667 (inactive)
CSCC[C@@H](N)C(=O)O [D-Methionine],area under OmniLog respiration curve,[1]; [6],4590 ± 230
same,DuctApe activity index,[2]; [6],6.33 (active)
Nc1ncnc2c1ncn2[C@@H]1O[C@H](CO)[C@@H](OP(=O)(O)O)[C@H]1O [Adenosine 3`-Monophosphate],area under OmniLog respiration curve,[1]; [3],9700 ± 640
same,DuctApe activity index,[2]; [3],9 (active)

# From the supplement of paper PMC9801561
